Laboratory results: the supplement of paper PMC8975748
Counter-ions that a name gives are not always drawn. ± gives the standard deviation of the averaged measurements.

Columns and labels:
[1] = tested on: Saccharomyces cerevisiae BY4741 SeMeCo community; assay: mean cell size (pixel area) (pixels); higher = larger cells; conditions: 10 µM; 24 h; SM minimal medium
Summary of the method: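 A four-plasmid fluorescent Saccharomyces cerevisiae BY4741 community was tested; each plasmid complements one auxotrophy and carries a fluorescent marker. An overnight preculture at OD600 = 1.0 was diluted to OD600 = 0.3, and 70 µl was added to 384-well plates acoustically predosed with drug (final 10 µM) in SM medium for 24 h. Cells were fixed with paraformaldehyde and imaged by automated confocal microscopy, with analysis in Harmony. Mean cell pixel area per well is averaged over 3 replicates. Same SeMeCo high-content imaging drug screen: Selleck FDA-approved drugs at 10 µM, 24 h in SM medium, 384-well plates, 3 replicates.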

[2] = tested on: Saccharomyces cerevisiae BY4741 SeMeCo community; assay: z-score of prototroph abundance vs DMSO median; higher = larger share of this subpopulation than in DMSO controls; conditions: 10 µM; 24 h; SM minimal medium; subpopulation (auxotrophy): Prototroph
Summary of the method: (§1)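 Four plasmids, each restoring a single auxotrophy and encoding a distinct fluorescent protein, were carried by a Saccharomyces cerevisiae BY4741 community. After overnight growth to OD600 1.0 and dilution to 0.3, 70 µl per well was grown for 24 h in minimal SM medium on 384-well plates acoustically predosed with library drugs at 10 µM final. Following paraformaldehyde fixation, automated confocal microscopy was used, with single-auxotroph fluorescent strains defining thresholds and autofluorescence correction. Subpopulation abundance was then scored as a z-score against the vehicle-well median.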

[3] = tested on: Saccharomyces cerevisiae BY4741 SeMeCo community; assay: z-score of subpopulation abundance vs DMSO median, subpopulation auxotrophic for M; higher = larger share of this subpopulation than in DMSO controls; conditions: 10 µM; 24 h; SM minimal medium; subpopulation (auxotrophy): M
Summary of the method: as §1

[4] = tested on: Saccharomyces cerevisiae BY4741 SeMeCo community; assay: z-score of subpopulation abundance vs DMSO median, subpopulation auxotrophic for L; higher = larger share of this subpopulation than in DMSO controls; conditions: 10 µM; 24 h; SM minimal medium; subpopulation (auxotrophy): L
Summary of the method: as §1

[5] = tested on: Saccharomyces cerevisiae BY4741 SeMeCo community; assay: z-score of subpopulation abundance vs DMSO median, subpopulation auxotrophic for U; higher = larger share of this subpopulation than in DMSO controls; conditions: 10 µM; 24 h; SM minimal medium; subpopulation (auxotrophy): U
Summary of the method: as §1

[6] = tested on: Saccharomyces cerevisiae BY4741 SeMeCo community; assay: z-score of subpopulation abundance vs DMSO median, subpopulation auxotrophic for LU; higher = larger share of this subpopulation than in DMSO controls; conditions: 10 µM; 24 h; SM minimal medium; subpopulation (auxotrophy): LU
Summary of the method: as §1

[7] = tested on: Saccharomyces cerevisiae BY4741 SeMeCo community; assay: z-score of subpopulation abundance vs DMSO median, subpopulation auxotrophic for HM; higher = larger share of this subpopulation than in DMSO controls; conditions: 10 µM; 24 h; SM minimal medium; subpopulation (auxotrophy): HM
Summary of the method: as §1

[8] = tested on: Saccharomyces cerevisiae BY4741 SeMeCo community; assay: z-score of subpopulation abundance vs DMSO median, subpopulation auxotrophic for HLU; higher = larger share of this subpopulation than in DMSO controls; conditions: 10 µM; 24 h; SM minimal medium; subpopulation (auxotrophy): HLU
Summary of the method: as §1

[9] = tested on: Saccharomyces cerevisiae BY4741 SeMeCo community; assay: z-score of subpopulation abundance vs DMSO median, subpopulation auxotrophic for HLM; higher = larger share of this subpopulation than in DMSO controls; conditions: 10 µM; 24 h; SM minimal medium; subpopulation (auxotrophy): HLM
Summary of the method: as §1

[10] = tested on: Saccharomyces cerevisiae BY4741 SeMeCo community; assay: z-score of subpopulation abundance vs DMSO median, subpopulation auxotrophic for HUM; higher = larger share of this subpopulation than in DMSO controls; conditions: 10 µM; 24 h; SM minimal medium; subpopulation (auxotrophy): HUM
Summary of the method: as §1

[11] = tested on: Saccharomyces cerevisiae BY4741 SeMeCo community; assay: z-score of subpopulation abundance vs DMSO median, subpopulation auxotrophic for LUM; higher = larger share of this subpopulation than in DMSO controls; conditions: 10 µM; 24 h; SM minimal medium; subpopulation (auxotrophy): LUM
Summary of the method: as §1

[12] = tested on: Saccharomyces cerevisiae BY4741 SeMeCo community; assay: z-score of subpopulation abundance vs DMSO median, subpopulation auxotrophic for H; higher = larger share of this subpopulation than in DMSO controls; conditions: 10 µM; 24 h; SM minimal medium; subpopulation (auxotrophy): H
Summary of the method: as §1

[13] = tested on: Saccharomyces cerevisiae BY4741 SeMeCo community; assay: z-score of subpopulation abundance vs DMSO median, subpopulation auxotrophic for HU; higher = larger share of this subpopulation than in DMSO controls; conditions: 10 µM; 24 h; SM minimal medium; subpopulation (auxotrophy): HU
Summary of the method: as §1

[14] = tested on: Saccharomyces cerevisiae BY4741 SeMeCo community; assay: z-score of subpopulation abundance vs DMSO median, subpopulation auxotrophic for UM; higher = larger share of this subpopulation than in DMSO controls; conditions: 10 µM; 24 h; SM minimal medium; subpopulation (auxotrophy): UM
Summary of the method: as §1

[15] = tested on: Saccharomyces cerevisiae BY4741 SeMeCo community; assay: z-score of subpopulation abundance vs DMSO median, subpopulation auxotrophic for HL; higher = larger share of this subpopulation than in DMSO controls; conditions: 10 µM; 24 h; SM minimal medium; subpopulation (auxotrophy): HL
Summary of the method: as §1

[16] = tested on: Saccharomyces cerevisiae BY4741 SeMeCo community; assay: z-score of subpopulation abundance vs DMSO median, subpopulation auxotrophic for HLUM; higher = larger share of this subpopulation than in DMSO controls; conditions: 10 µM; 24 h; SM minimal medium; subpopulation (auxotrophy): HLUM
Summary of the method: as §1

[17] = tested on: Saccharomyces cerevisiae BY4741 SeMeCo community; assay: z-score of subpopulation abundance vs DMSO median, subpopulation auxotrophic for LM; higher = larger share of this subpopulation than in DMSO controls; conditions: 10 µM; 24 h; SM minimal medium; subpopulation (auxotrophy): LM
Summary of the method: as §1

Row | Structure (SMILES) | mean cell size [1] | z-score of prototroph abundance [2] | z-score of subpopulation abundance [3] | z-score of subpopulation abundance [4] | z-score of subpopulation abundance [5] | z-score of subpopulation abundance [6] | z-score of subpopulation abundance [7] | z-score of subpopulation abundance [8] | z-score of subpopulation abundance [9] | z-score of subpopulation abundance [10] | z-score of subpopulation abundance [11] | z-score of subpopulation abundance [12] | z-score of subpopulation abundance [13] | z-score of subpopulation abundance [14] | z-score of subpopulation abundance [15] | z-score of subpopulation abundance [16] | z-score of subpopulation abundance [17]
1 | Cn1cc(C(=O)[C@@H]2CCc3[nH]cnc3C2)c2ccccc21 [Ramosetron Hydrochloride] | 12.6 ± 0.16 | -0.53 | 0.56 | -0.44 | 0.51 | 0.85 | 0.78 | 0.86 | 1.18 | -0.01 | 0.32 | – | – | – | – | – | –
2 | Cc1cccc(C)c1OCC(C)N (centres undefined) [Mexiletine HCl] | 12.3 ± 0.13 | 0.5 | -0.98 | -0.39 | 0.62 | 0.44 | -0.64 | -0.19 | -1.23 | -0.49 | -0.37 | -0.52 | 0.61 | -0.36 | -0.55 | -0.35 | –
3 | CCCSc1ccc2[nH]c(NC(=O)OC)nc2c1 [Albendazole] | 12.59 ± 0.075 | -0.36 | 0.54 | -0.04 | 0.62 | 0.31 | 0.37 | 0.38 | 0.74 | -0.14 | -0.08 | -0.51 | – | 0.26 | -0.39 | 0.29 | –
4 | CN(C)CCC[C@@]1(c2ccc(F)cc2)OCc2cc(C#N)ccc21 [Escitalopram Oxalate] | 12.4 ± 0.18 | 1.15 | 0.05 | 0.5 | -0.79 | -0.08 | – | -0.25 | -0.63 | -0.36 | -0.28 | -0.42 | -0.95 | -0.53 | -0.1 | – | –
5 | Cn1c(=O)c2[nH]cnc2n(C)c1=O [Aminophylline] | – | -0.44 | 0.43 | 0.83 | 0.26 | 1.06 | 0.42 | -0.5 | -0.27 | 0.11 | 0.29 | -0.41 | -0.5 | 0.33 | 0.54 | -0.29 | 0.92
6 | CCc1c2c(nc3ccc(OC(=O)N4CCC(N5CCCCC5)CC4)cc13)-c1cc3c(c(=O)n1C2)COC(=O)[C@]3(O)CC [Irinotecan HCl Trihydrate] | 12.5 ± 0.15 | -0.17 | 1.27 | -0.66 | -0.91 | -0.66 | 0.47 | -0.35 | 0.91 | 0.52 | 0.14 | 0.65 | -0.6 | -0.07 | 0.06 | 0.04 | –
7 | COc1ccc(CNc2nc(N3CCC[C@H]3CO)ncc2C(=O)NCc2ncccn2)cc1Cl [Avanafil] | 12.5 ± 0.16 | -0.15 | 0.21 | -0.77 | 0.68 | -0.03 | 0.22 | 0.58 | -0.87 | 0.44 | -0.38 | -0.56 | 0.11 | 0.93 | -0.55 | -0.54 | –
